Screening results deposited in PubChem BioAssay by National Center for Advancing Translational Sciences (NCATS).
The list is not random: actives were taken first. Their share in the collection is about 9.3%.
ELG1 genotox – inducers of genotoxicity in HEK293T ELG1-luciferase cells; HEK293T ELG1-luciferase reporter, luminescence, 16 h; Potency, µM (titrated, usually from 46 µM), without a hit: at the highest dose activity change, positive = activation, hits mostly activators; 1.3% of 330,000 active; note: % of control where 0% means no effect; nearly all actives have a fitted effect of over 60% in size
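HEK293T cells expressing luciferase-tagged ELG1 were treated with compound or DMSO for 16 hr at 37°C. Luciferase activity was then read after 30 min with ONE-Glo at room temperature; rising signal flags genetic stress.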
ELG1 repair inh – inhibitors of ELG1-dependent DNA repair in HEK293T cells | HEK293T ELG1-luciferase reporter, luminescence, 16 h; DNA damage induced by 5-fluorouridine | Potency, µM (series often up to 46.1 µM), for the others: at the highest dose activity change, negative = inhibition, most hits filed as inhibitors | 2.3% of 330,000 active | AID 504467; note: % is set by controls: 0 for no effect and ±100 for the full control effect; nearly all actives have a fitted effect of over 55% in size
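Luminescence from the luciferase reporter, measured 30 min after ONE-Glo reagent at room temperature, was the read-out. Beforehand, 2,000 cells per well were exposed for 16 hr at 37 °C to 5-fluorouridine together with compound or vehicle.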
SMN2 splice enh – increases expression of the SMN2 splice variant | HEK293 SMN2-luciferase splicing reporter, luminescence, 30-36 h | Potency, µM (highest dose often 46.1 µM), for the others: top-dose activity change, positive = activation, actives largely listed as activators | 2.8% of 210,000 active; note: % of control where 0% means no effect; nearly all actives have a fitted effect of over 55% in size
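HEK293 cells carry an SMN2 […]–luciferase reporter in which exon 7 inclusion puts luciferase in frame. Cells were plated 10-12 h before compound addition, then incubated 30-36 h at 37C. ONE-Glo luminescence was read; sodium butyrate at 4.5 mM final served as control.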
NPC1 promoter act – NPC1 promoter activation; Huh7 NPC1 promoter luciferase reporter, 24 h; AID 485313; Potency, µM (series often up to 9.22 µM), inactives show at the top dose activation, usual class: activators; 2.4% of 320,000 active; note: % of control where 0% means no effect; nearly all actives have a fitted effect of over 60% in size
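Luciferase expression driven by the NPC1 promoter was measured in stably transfected Huh7 cells after a 24 h compound incubation, using a luciferase reagent and a luminescence read.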
FLuc counter – counter-screen for miR-21 project: firefly luciferase inhibitors or activators. Potency, µM (doses to about 57.5 µM), for inactives: at the highest dose activity change, negative = inhibition, usual class: inhibitors. purified FLuc, Km substrates, luminescence inhibition. P08659. 6.9% of 360,000 active;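 note: plate controls were vehicle for no effect and reference inhibitor for full effect; nearly all actives have a fitted effect of over 55% in size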
Target sequence (P08659 whole entry, looked up): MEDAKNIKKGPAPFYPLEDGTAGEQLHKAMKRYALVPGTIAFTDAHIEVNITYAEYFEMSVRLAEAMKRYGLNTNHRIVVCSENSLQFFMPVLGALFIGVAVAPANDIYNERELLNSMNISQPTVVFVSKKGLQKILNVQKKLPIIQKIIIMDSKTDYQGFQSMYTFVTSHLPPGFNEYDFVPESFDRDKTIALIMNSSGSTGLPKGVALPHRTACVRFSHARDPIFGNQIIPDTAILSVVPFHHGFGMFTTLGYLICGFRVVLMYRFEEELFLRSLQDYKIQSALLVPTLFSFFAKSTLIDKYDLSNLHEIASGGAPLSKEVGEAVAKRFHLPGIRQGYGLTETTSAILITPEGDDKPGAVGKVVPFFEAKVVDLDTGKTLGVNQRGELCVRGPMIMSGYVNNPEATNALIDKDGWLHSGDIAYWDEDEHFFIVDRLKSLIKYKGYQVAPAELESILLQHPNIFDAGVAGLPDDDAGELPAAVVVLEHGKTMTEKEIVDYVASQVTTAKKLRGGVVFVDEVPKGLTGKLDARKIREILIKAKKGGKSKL
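Purified P. pyralis luciferase, 10 nM final, with Km-level 10 uM D-luciferin and 10 uM ATP in 50 mM Tris acetate pH 7.5, 10 mM Mg acetate, 0.01% Tween-20, 0.05% BSA; 6-point qHTS titration about 60 µM downward; luminescence read.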
Rab9 prom act – activates the Rab9 promoter. Huh7 Rab9 promoter-luciferase reporter, luminescence, 24 h. Potency, µM (highest dose often 9.22 µM), for the others: top-dose activation, negative = inhibition, usual class: activators. 2.8% of 320,000 active; note: % of control where 0% means no effect; nearly all actives have a fitted effect of over 60% in size
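Cell-based reporter: Huh7 stable for Rab9 promoter-driven luciferase, plated in reduced-serum medium with 10% FBS at 1500 cells/well, compound-treated 24 h at 37 °C, luminescence read after 10 min reagent.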
Starred values were filed as active, the others as inactive; ? = inconclusive; nt = no result shown. Calls come from the whole dose curve; as a rule, active = well fitted curve in the direction sought with a large enough effect; inconclusive = small, poorly fitted or top-dose-only effect, or another doubt; inactive = no such curve, though single readings can be large; an effect the other way counts as inactive or inconclusive. Potency is the fitted concentration of half-maximal effect.

SMILES | ELG1 genotox | ELG1 repair inh | SMN2 splice enh | NPC1 promoter act | FLuc counter | Rab9 prom act
Cc1ccc(-c2csc(NC(=O)C3CSC4(C)CCC(=O)N34)n2)cc1 (configuration not stated) | 14% | ? | nt | -2% | -3% | 10%
NC(=O)C1CCN(C(=O)c2cc(-c3ccc(Cl)s3)nc3ccccc23)CC1 | -5% | -10% | nt | nt | nt | nt
O=C(Nc1ccc(Cc2ccncc2)cc1)c1cccs1 | 2% | 10% | -12% | 15% | ? | 16%
COc1ccc(OC)c(Nc2c3ccccc3nc3ccccc23)c1 | -7% | 12µM* | nt | -29% | ? | -16%
C[C@H](NC(=O)c1nc[nH]c1C(=O)NCCCCCNC(=O)OC(C)(C)C)C(=O)OC(C)(C)C | -14% | 5.2µM* | nt | 1% | -7% | 0%
COc1ccccc1N=CC=C1OC(C)(C)C(C)(C)O1 | 2% | ? | 10% | -8% | -1% | -1%
Cc1ccc(C(=O)CC(=O)c2cc(Cl)ccc2O)cc1 | 15µM* | ? | 26% | 19% | 17µM* | 19%
CC(=O)Nc1cccc(-c2nc3ccccc3o2)c1 | ? | 0% | nt | 28% | 19µM* | 30%
CCOC(=O)c1ccc(NC(=O)Nc2ccc(Cl)cn2)cc1 | 0% | 0% | -1% | 3% | -1% | 1%
O=C(O)CCC(=O)Nc1ccc(N=Nc2ccccc2)cc1 | 10% | ? | 10% | 12% | 11µM* | 16%
Cc1cc([N+](=O)[O-])nn1Cc1noc(C(=O)NCCCn2ccnc2)n1 | 1% | 1% | nt | 2% | 1% | -5%
CCN(CC(=O)Nc1c(F)cccc1F)C(=O)c1nn(C)c(=O)c2ccccc12 | 1% | 16% | nt | 0% | -1% | 0%
Cc1ccc(C(=O)Nc2ccc(-c3cn4cccnc4n3)cc2)cc1C | nt | nt | 16% | nt | 4% | nt
O=C(Nc1ccc2ncccc2c1)c1cc(Cl)ccc1Cl | -3% | ? | 15% | ? | ? | ?
Cc1ccc(NC2CCCN(C(=O)c3ccnc(Cl)c3)C2)cc1C (configuration not stated) | 1% | -2% | nt | -1% | 3% | -5%
Cc1ccc(C)c(S(=O)(=O)c2nnn3c2nc(NC2CCCCC2)c2sccc23)c1 | nt | nt | nt | nt | -1% | nt
CC(C)CC(=O)OC1C(N2CCOCC2)c2c(ccc(/C=C/C(=O)N3CCOCC3)c2O)OC1(C)C (configuration not stated) | 0% | 16µM* | 9% | -1% | 1% | 0%
Cc1cc(C(=O)OCC(=O)N2CCOCC2)c(C)n1-c1ccccc1 | 8% | 0% | nt | nt | nt | nt
Oc1ccccc1C1=Nc2nc3ccccc3n2C(c2ccccc2)C1 (configuration not stated) | ? | ? | 19% | 7% | 11µM* | 16%
NS(=O)(=O)c1cccc(NC(=O)c2ccc3nc[nH]c3c2)c1 | -1% | -5% | nt | -5% | 19µM* | -6%
CCN(CC)c1nc(C)nc2c1cnn2CCc1ccccc1 | 12µM* | ? | 22µM* | ? | 19µM* | ?
Cc1ccnc(N(C(=O)c2cccs2)C(=O)c2cccs2)c1 | 2.1µM* | ? | 13µM* | 2.5µM* | 19µM* | 3.5µM*
O=[N+]([O-])c1ccccc1N/N=C/c1ccccc1 | ? | ? | nt | 4µM* | ? | ?
CC(C)(C)c1csc(NC(=O)c2ccc3nccnc3c2)n1 | 8% | ? | 14% | 2.5µM* | 8.5µM* | 3.5µM*
COc1ccc(NS(=O)(=O)c2ccc(C)c(C(=O)N(C)Cc3ccc(C)cc3)c2)cc1 | -7% | -23% | nt | 1% | 1% | -2%
SMILES | ELG1 genotox | ELG1 repair inh | SMN2 splice enh | NPC1 promoter act | FLuc counter | Rab9 prom act
O=C(Nc1ccc(-c2noc(-c3ccccc3F)n2)cc1)c1cccs1 | ? | ? | 14µM* | ? | ? | 1.6µM*
O=C(NCC1CCCO1)c1ccc2c(=O)n(Cc3cccc(Br)c3)c(=S)[nH]c2c1 (configuration not stated) | 0% | 3% | -14% | -2% | -1% | 0%
CCCCc1cc(=O)oc2cc(OC3CCCCC3=O)ccc12 (configuration not stated) | 3% | -11% | nt | -2% | -19% | 7%
Oc1ccc(-c2csc(Nc3cccc4ccccc34)n2)cc1O | 4% | 11% | nt | -7% | ? | 6%
O=C(NCc1cccc(Cl)c1)c1ccc(CS(=O)Cc2ccc(Cl)cc2)o1 (configuration not stated) | -13% | 13µM* | nt | 2% | 1% | 4%
Clc1ccc(-c2cnc3n2CCC3)cc1 | 12% | ? | -2% | 22% | 13µM* | ?
O=C(c1cncc(Br)c1)N1CCc2ccccc2C1 | -18% | 5.8µM* | -15% | 6% | -1% | -2%
CC(=O)c1ccc(NS(=O)(=O)c2ccc(N/C=C/C(=O)c3ccc(F)cc3)cc2)cc1 | 1% | ? | nt | 5% | ? | 7%
CCc1ccccc1NC(=O)CSc1nnc(COc2ccccc2Cl)o1 | nt | nt | -10% | nt | 17µM* | nt
NC(=O)c1ccc(-c2noc(-c3cccc(Cl)c3)n2)cc1 | ? | ? | nt | 2.5µM* | ? | ?
Cc1cc(C(=O)Cn2nc(C(=O)O)c3ccccc3c2=O)c(C)n1-c1ccccc1 | ? | ? | -7% | 19% | 0.95µM* | ?
Nc1nc(Nc2ccccc2F)sc1C(=O)c1ccccc1 | ? | ? | nt | ? | 6µM* | 0.71µM*
CC(C)(C)OC(=O)C(Cc1ccc(OC(C)(C)C)cc1)NC(=O)CNC(=O)OCc1ccccc1 (configuration not stated) | -6% | 8.2µM* | -40% | 0% | 4% | -4%
COc1ccc(NC(=O)CN(C)C(=O)c2cn(-c3ccccc3)nc2-c2ccc(OC)cc2)cc1 | -2% | ? | nt | -3% | 2% | -2%
O=C(Nc1nccs1)c1ccc(Br)o1 | 13% | ? | 11µM* | 25% | ? | ?
C/C(=N/NC(=O)CCc1ccccc1)c1ccc2c(c1)OCO2 | -1% | -1% | nt | -4% | -11% | 10%
Cc1ccc(S(=O)(=O)N(C)C)cc1NC(=O)COC(=O)/C=C/c1ccc2c(c1)OCO2 | 0% | 8% | 3% | -1% | 21µM* | 1%
CCC(C)c1ccc(NC(=O)C2CC2)cc1 (configuration not stated) | ? | ? | 2% | 16% | 15µM* | 29%
CCc1c(C)sc(NC(=O)c2cc(C)on2)c1C#N | ? | ? | 26% | ? | 12µM* | ?
CCOc1ccc(/C=N/Nc2nc(C)cs2)c(O)c1 | 16% | ? | nt | 1.6µM* | 3.8µM* | 1.8µM*
